Source: PubChem BioAssay (National Center for Advancing Translational Sciences (NCATS))
This is one part of a sample in which hits are shown more often than they occur.
Pf Dd2 growth: qHTS Primary assay for Inhibitors of Plasmodium falciparum Dd2 growth in vitro; P. falciparum Dd2 growth, SYBR Green, 72 h; 120,000 compounds, 4.3% hits; Potency, µM (top dose mostly 28.9 µM), without a hit: at the highest dose activity, negative = inhibition, most hits filed as inhibitors; active = well fitted inhibition curve with a large enough effect;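 note: plate controls were DMSO vehicle for no effect and reference drug for full effect; nearly all actives have a fitted effect of over 65% in size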
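Readout: SYBR Green fluorescence, 485 nm excitation, 535 nm emission, after ~16 h lysis at 37C. Before that, Dd2-infected red cells (2.5% hematocrit) grew 72 h with compound, 29 uM top final concentration.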
Numbers without * were called inactive; i = inactive; [ ] = another dose, or the depositor's remark. Potency is the fitted concentration of half-maximal effect.

SMILES	Pf Dd2 growth
COc1ccc2nc([C@H]3CCN(Cc4ccc(C(=O)O)cc4)C3)[nH]c2c1	-15%[44.1 µM]
Cc1ccccc1-c1nc(CS(=O)(=O)CC(=O)Nc2c(C)cccc2C)c(C)o1	4%
C[S+](=O)([O-])N1Cc2ccccc2CC2(CCCN(Cc3ccccc3)C2)C1 (configuration not stated)	-12%
Cc1cc(C)n(-c2ccc(F)cc2CN2CCCC(CO)(Cc3ccccc3)C2)n1 (configuration not stated)	8.9µM*
CCCn1c2ccccc2c2cnn(CC(=O)NCCN(CC)CC)c(=O)c21	i
Cc1cccc(NC(=O)CSc2nc(C3CCCC3)nc3c2c(=O)n(C)c(=O)n3C)c1C	17%
COc1cccc(CNC(=O)N(C)C2CCc3nn(C)c(=O)n3CC2)c1 (configuration not stated)	8%
O=c1cc(-c2ccncc2)oc2c(-c3ccccc3O)nccc12	1.8µM*
O=C(NC1CCOCC1)c1ccc2c(c1)OCCN(c1ccccc1)C2	i
CN(C)c1ccc(-c2nc3ccccn3c2Nc2ccc3c(c2)OCCO3)cc1	10µM*
CC1=C[C@@H](CNC(=O)c2cccnc2)[C@H](C(C)C)C[C@H]1Cc1nc2ccc(F)cc2[nH]1	i
CCCCOc1ccc(C2C(C(=O)Nc3ccccc3OC)=C(C)Nc3nnnn32)cc1OC (configuration not stated)	i
COc1ccc(NC(=O)C2Cn3cccc3C(=O)N2C)cc1 (configuration not stated)	-18%
CC(=O)N1CCc2c(sc(NC(=O)CSc3ccc(F)cc3)c2-c2nc3ccccc3s2)C1	i
CCOC(=O)CSc1nc2ccccc2c(=O)n1-c1cccc(C)c1	27%
COc1ccc(/C=C/c2nc(C#N)c(NC3CCCCC3)o2)cc1OC	-19%
O=C(c1ccoc1)N1CCC2(CC1)CC(N(Cc1ccc(F)cc1)C1CC1)CCO2 (configuration not stated)	13µM*
CCOC(=O)c1c(C)oc2nc(C)nc(N3CCN(c4cc(Cl)ccc4C)CC3)c12	8.9µM*
COC(=O)[C@@H]1Cc2ncn(Cc3ccc(OC)cc3)c2CN1S(=O)(=O)c1cccc2c(N(C)C)cccc12	i
COCC(=O)N(C[C@H]1O[C@@H](CC(=O)NC(C)C)[C@H](O)[C@@H]1O)C[C@H]1O[C@@H](CC(=O)NC(C)C)[C@H](O)[C@@H]1O	12%
Cn1cccc1C(=O)N[C@@H]1CN(c2ncccn2)C[C@H]1CO	i
O=C(c1cccc(F)c1)N1CC2CC(C1)[C@H]1CCCC(=O)N1C2 (some centres not stated)	6%
Cc1ccc(NC(=O)CN2C(=O)C3(SCC(=O)N3c3ccc(F)c(F)c3)c3ccccc32)c(C)c1 (configuration not stated)	14µM*
Cc1noc([C@@H]2CN(Cc3ccc(F)c(Cl)c3)C[C@H]2CO)n1	-6%
CCOc1ccc(-n2c(SCc3ccccc3)nc3c([nH]c4ccccc43)c2=O)cc1	i
SMILES	Pf Dd2 growth
COc1ccc(C)cc1NC(=O)c1ccc2c(Cl)c3c(nc2c1)CCC3	30%
COC(=O)c1ccc2nc(CO[C@H]3CN(Cc4cccnc4)C[C@H]3F)[nH]c2c1	-21%[44.1 µM]
COc1cc(CN2CCC(CO)(CN3CCCC3)CC2)ccc1F	7.9µM*
CC1=C(c2ccc(C(C)C)cc2)S(=O)(=O)NC1=NCc1ccccc1C	i
CCn1cc(CNC(=O)c2cc(-c3ccc(C)c(C)c3)nc3ccccc23)c(C)n1	i
CNC(=O)c1cc(Br)cn2ccnc12	-23%[44.1 µM]
COc1ccc(CC(=O)Nc2sc3c(c2C(=O)Nc2ccccc2)CCCCC3)cc1	0%
CCn1c(CN(C)C)nnc1C1CCN(C(=O)c2cnn3ccccc23)CC1	-17%
CCOc1ccc(Cn2c(CNS(=O)(=O)c3cccs3)nc3cccnc32)cc1	-18%
O=C1Nc2ccccc2CC12CCCN2C1CCCCC1 (configuration not stated)	10µM*
O=C(COc1ccccc1)Nc1ccc2n(c1=O)C[C@H]1C[C@@H]2CN(C(=O)c2ccccn2)C1	-11%
CN(C)c1ccc(CNC(=O)c2ccc3nc(Cc4ccccc4)oc3c2)cc1	-26%
Cc1cccc(-c2nc(SCCCOc3ccc(Cl)c(C)c3)n3[nH]c(=O)cc3n2)c1	i
CNc1oc(-c2ccc(COc3ccc(C)cc3)o2)nc1C#N	-16%
CC(=O)Nc1ccc(C2(C(=O)NCc3cccc(Cl)c3)CCC2)cc1	3%
COc1ccc2[nH]c3c(c2c1)CCN(C)C31CCN(C(=O)c2ccc3ncccc3c2)CC1	-15%
CC(=O)c1ccc(NC(=O)c2sc3nc4c(cc3c2N)N2CCC4CC2)cc1	-15%
CN(C)c1ccc(C(=O)NC[C@H]2O[C@@H](CO)[C@@H](O)[C@H]2N(C)Cc2ccccc2)cc1	-19%
Cc1ccc(C(=O)n2nc(C)c(S(=O)(=O)N3CCOCC3)c2C)cc1	-23%
Cc1ccc(Cl)cc1N1CCN(C(=O)c2ccc3c(c2)N(Cc2ccccc2)CCS3)CC1	8.9µM*
O=C(CCC1CCCN(S(=O)(=O)c2ccccc2F)C1)NCc1cc(F)ccc1F (configuration not stated)	-24%
CCO[C@H]1CN(Cc2cnc(SCc3ccccc3)nc2)C[C@@H]1O	-18%
Cc1ccc(CN2CCCCCCNC(=O)CC2c2ccccc2)s1 (configuration not stated)	8.9µM*
COc1cc2c(cc1OC)C(CNC(=O)C1CC1)N(C(=O)NC(C)C)CC2 (configuration not stated)	-18%
Cc1nnc(NC(=O)c2nc(SC(C)C)ncc2Cl)s1	4%
SMILES	Pf Dd2 growth
Cc1ccc(NC(=O)N2CCC(CCNC(=O)c3cccc(C)c3)CC2)cc1	-20%
Cc1ccc(OCC(=O)Nc2ccc(OCc3cc(=O)n4ccsc4n3)cc2)cc1	-20%
CCOc1ccccc1NC(=O)c1c(NCc2ccc(OC)c(OC)c2OC)sc2c1CCC(C)C2 (configuration not stated)	i
COCC(=O)N1CCN2C(=O)c3cc(-c4ccc5c(c4)OCO5)ccc3NC(=O)[C@H]2C1	i
Cc1ccccc1OC1(C(=O)O)CCN(c2ncccc2C(N)=O)CC1	-3%
OC1(CN2CCN(c3ccc(F)c(Cl)c3)CC2)CCCNC1 (configuration not stated)	7.9µM*
CC(=O)N1Cc2ccccc2NC(=O)C12CCNCC2	20%
CCOC(=O)c1c(NC(=O)c2ccc(C)c(C)c2)sc2c1CCCCC2	-6%
CC1(C)C[C@H](NC(=O)c2ccccc2)[C@@]2(CCC(=O)NCc3cccnc3)CC[C@](C)(O)C[C@@H]12	-12%
Cc1ccc(-n2ncc(C(=O)N3CCN(c4ccccn4)CC3)c2C2CCN(C(=O)OC(C)(C)C)CC2)cc1C	36%
OC1(CN2CCC(c3nnc4ccccn34)CC2)CNCCOC1 (configuration not stated)	11%
Oc1cc(-c2cccc(Cl)c2)cc2c1OCCN(c1cc(C3CC3)ncn1)C2	i
COc1ccc(OC)c(C2Nc3c(C)cc(C)cc3-c3cc(C)nn32)c1 (configuration not stated)	0.25µM*
Cc1c(CNCCCc2ccccc2)c(C(=O)O)c(C)n1Cc1ccc(Cl)cc1	8.9µM*
